The source of these data is PubChem BioAssay AID463205 (Broad Institute, 2010).

Usually AC50 stands for the concentration giving half of the maximal activity seen.

The structures appear in SMILES notation. Among all 2,400 compounds or so, about 20 (0.8%) were called active.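 How the source made its calls: active means AC50 no more than ten times the highest tested concentration, or full inhibition at every dose giving a flat fit (cut at about 30 µM in these data); inconclusive means flat fit with activity between 30% and 70%, or poor-quality invalid fit; inactive means AC50 more than ten times the top tested dose.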 The entries come from a sample that favours actives as a whole.

The assay can be described thus: inhibitors of ADP-Glo detection reagents, dose response, artefact control for GSK-3a inhibitor project, biochemical, luminescence, cell-free, homogeneous (AID 463205).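 Further: kinase-free counter-screen against the ADP-Glo detection reagents only; potency is for inhibitors that reduce the luminescence signal.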 As to conditions: 5 uM ADP. A general note: In ADP-Glo the light output rises with the ADP produced.
Consider `Cc1nc2sc3c(c2c(=O)o1)CC(C)(C)OC3`, for which the AC50 is > 30 µM (inactive).

As to `Cc1cccc(C)c1OCC(O)CNC(C)c1ccccc1` (stereo not given), the AC50 was > 30 µM (inactive). The result for `O=C(c1ccc(Cn2cnnn2)cc1)N1CCCC(Nc2ccc(F)cc2)C1` (stereo not given) reads > 30 µM (inactive); that for `C/C(=N\NC(=O)c1nnn(-c2nonc2N)c1-c1ccccc1)c1cccnc1`, > 30 µM (inactive); that for `O=C(Nc1ccccc1C(=O)N1CCOCC1)c1cccnc1`, > 30 µM (inactive).

Regarding `CC(C)N=C(NC#N)SCc1ccc(F)cc1`, the AC50 is > 30 µM (inactive). The result for `C#CCOCCOCCOCCNc1nc(N2CCN(C(=O)CCCCCCCCCCNC(=O)[C@H]([C@@H](C)CC)n3cc(CCCCCN)nn3)CC2)nc(N2CCN(C(=O)CCCCCCCCCCNC(=O)[C@H](CO)n3cc(CCCCCN)nn3)CC2)n1` reads > 30 µM (inactive); that for `O=C(c1ccco1)N(Cc1cccc([N+](=O)[O-])c1)c1ccc(Br)cc1`, > 30 µM (inactive); that for `COc1cc(/C=N/NC(=O)c2cccc(C(=O)N/N=C/c3ccc(O)c(OC)c3)n2)ccc1O`, > 30 µM (inactive). The result for `CCCOc1ccc(-c2nnc(N)s2)cc1` reads > 30 µM (inactive); that for `CCn1c(C)nc2cc(-c3nc4n(n3)Cc3ccccc3-4)ccc21`, 24.3 µM (active). Under `O=C(CSc1ccccc1)Nc1ccc2c(c1)C(=O)NC2=O` stands > 30 µM (inactive); under `Cc1ccc(C(=O)O/N=C(\N)c2cccc([N+](=O)[O-])c2)cc1`, > 30 µM (inactive); under `O=C(CSc1ccccn1)Nc1nc2ccc(Br)cc2s1`, > 30 µM (inactive). Turning to `CCCCN(CC)C(=O)c1oc2ccc(S(=O)(=O)N3CCCC3)cc2c1C`, the AC50 was > 30 µM (inactive). The result for `CCOC(=O)c1nnn(-c2ccc(OC)cc2)c1N` reads > 30 µM (inactive). The result for `O=C(Nc1cccc(Cl)c1N1CCOCC1)c1ccc(Br)o1` reads > 30 µM (inactive); that for `CC(=O)Nc1cccc(-c2csc(Nc3ccc(C)cn3)n2)c1`, > 30 µM (inactive). `COc1ccc(-c2nnc(SCC(=O)Nc3ccccc3OC)o2)cc1`: the AC50 was > 30 µM (inactive).

With `CCn1c2ccccc2c2nnc(SCC(N)=O)nc21`, the AC50 was > 30 µM (inactive). Take `CCc1c(C)c(C#N)c2nc3ccccc3n2c1NCC1CCCO1` (stereo not given): the AC50 is > 30 µM (inactive). As for `COCCNC(=O)c1ccc(Cn2c(=S)[nH]c3cc4c(cc3c2=O)OCO4)cc1`, the AC50 was > 30 µM (inactive).

Turning to `O=C(NCCCn1ccnc1)C(=O)NC1CCCCC1`, the AC50 was > 30 µM (inactive). Under `Cc1cc(=O)[nH]c2cc(O)ccc12` stands > 30 µM (inactive); under `N#Cc1sc2nc3c(c(-c4ccco4)c2c1N)CCCC3`, > 30 µM (inactive). Turning to `Cc1ccc2c(c1)COc1c3ccc(C(=O)N4CCOCC4)cc3nn1-2`, the AC50 is > 30 µM (inactive).

As for `COc1ccc(-c2cn3cccnc3n2)cc1NC(=O)C(C)C`, the AC50 was > 30 µM (inactive). Under `CC(C)=CC(=O)NCc1c(Cl)cccc1-n1cccc1` stands > 30 µM (inactive); under `Cc1sc2ncnc(N3CCC(C(=O)Nc4ccc(C#N)cc4)CC3)c2c1C`, > 30 µM (inactive); under `NS(=O)(=O)c1ccc(Nc2nc(-c3ccccc3)cs2)cc1`, > 30 µM (inactive). The result for `Cn1c(=O)c2[nH]c(N3CCOCC3)nc2n(-c2ccccc2)c1=O` reads > 30 µM (inactive). Under `CCN1CCN(c2nc(Nc3cccc(OC)c3)nc(N)c2[N+](=O)[O-])CC1` stands > 30 µM (inactive).

With `C=CCSc1ncnc2c1oc1nc3c(cc12)COC(C)(C)C3`, the AC50 is > 30 µM (inactive).

For `CC(=NCCCn1ccnc1)c1c(O)n(Cc2ccccc2)c(=O)[nH]c1=O`, the AC50 is > 30 µM (inactive). `Cc1ccc(NC(=O)CSc2nnc(-c3ccncc3)o2)cc1`: the AC50 is > 30 µM (inactive).

Consider `Cc1nc2ccccc2n2c(-c3ccccc3)c3c(=O)n(C)c(=O)n(C)c3c12`, for which the AC50 was > 30 µM (inactive). The result for `CCCOc1ccccc1NC(=O)Nc1ccccc1Cl` reads > 30 µM (inactive); that for `CCOC(=O)/C(C#N)=C/c1cn(CCC(=O)O)nc1-c1cccc(Br)c1`, > 30 µM (inactive); that for `CN(c1nc2nonc2nc1NC1CC1)C1CCOC1` (stereo not given), > 30 µM (inactive). The result for `Cc1cccc(C(=O)O/N=C(\N)c2cccc([N+](=O)[O-])c2)c1` reads > 30 µM (inactive); that for `Cc1ccc(S(=O)(=O)N2CCN(CC(=O)N/N=C\c3ccccn3)CC2)cc1`, > 30 µM (inactive).

`CCOc1ccc(Nc2nc(N(C)c3ccccc3)nc(N)c2[N+](=O)[O-])cc1`: the AC50 was > 30 µM (inactive).

Consider `O=c1cc(-c2ccsc2)oc2ccccc12`, for which the AC50 was > 30 µM (inactive). The result for `O=C(CCN1CCOCC1)Nc1cccc(Br)c1` reads > 30 µM (inactive); that for `C=CCNc1nc(N)c(C(=O)Nc2cc(C)on2)s1`, > 30 µM (inactive); that for `Cc1cc(NC(=O)CCSc2nc(-c3ccco3)cc(C(F)(F)F)n2)n(-c2ccccc2)n1`, > 30 µM (inactive). `O=C1c2cnc3nc(SCc4ccccc4)nn3c2CC2c3ccccc3CCN12` (stereo not given): the AC50 was > 30 µM (inactive).

On to `COC(=O)C1(C#N)C(c2ccccc2)C1(C(=O)OC)C(=O)OC` (stereo not given), for which the AC50 was > 30 µM (inactive). The result for `Fc1ccc(-c2nc3n(n2)Cc2ccccc2-3)cc1` reads > 30 µM (inactive). The result for `Cc1nc(N2CCOCC2)nc(N2CCCCC2)c1[N+](=O)[O-]` reads > 30 µM (inactive); that for `COc1cc(/C=N/NC(=O)c2ccoc2C)ccc1O`, > 30 µM (inactive); that for `COc1ccc(/C=C/c2nc3ccccc3n2C)cc1`, 14.3 µM (active). Under `COc1ccc(C2C3(C#N)C(N)=NC(OC)(OC)C23C#N)cc1` (stereo not given) stands > 30 µM (inactive). As for `CCCNC(=O)NC(C(=O)OC)C12CC3CC(CC(C3)C1)C2` (stereo not given), the AC50 was > 30 µM (inactive). Under `O=S(=O)(c1cccc(NC(=S)NCc2ccco2)c1)N1CCOCC1` stands > 30 µM (inactive).
